Sampled rows, rich in hits. Any-hit rate of the full collection: about 4.1%.
hgDAF-12 ag – agonists of H. glycines DAF-12 nuclear receptor; HEK293 GAL4-hgDAF12 UAS-luciferase reporter, agonist luminescence; normalized to butyrate control; activation, % at 6.8 µM; actives 1.8% (n = 370,000); AID 687014;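 active = activation above a cutoff set at the mean of all screened compounds plus 3 SD, cut at about 10% in these data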;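 note: 0% = DMSO wells and 100% = sodium butyrate wells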
DAX1 inh-1 – inhibitors of DAX1 repression of SF-1 activated StAR promoter | actives 1.1% (n = 370,000) | HEK293T StAR-luciferase reporter, SF-1/DAX-1 repression relief | inhibition, % at 6.8 µM | AID 652010;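 active = inhibition above the mean over all tested compounds plus 3 SD, cut at about 3.6% in these data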;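 note: 0% = DAX-1 cells with DMSO and 100% = cells lacking DAX-1 with DMSO; higher inhibition means more luminescence from relief of DAX-1 repression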
DAX1 inh-2 – inhibitors of human orphan nuclear receptor DAX1 (NR0B1) | P51843 | HEK293 Gal4-DAX1 luciferase reporter, luminescence | inhibition, % at 6.75 µM | actives 0.99% (n = 340,000);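 active = inhibition above the mean over all tested compounds plus 3 SD, cut at about 4.2% in these data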;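 note: 0% = DAX1-transfected cells with DMSO and 100% = empty-vector control cells with DMSO; inhibition shows as a rise in luminescence from relieved DAX1 repression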
Target sequence (P51843 207-470 limits assumed): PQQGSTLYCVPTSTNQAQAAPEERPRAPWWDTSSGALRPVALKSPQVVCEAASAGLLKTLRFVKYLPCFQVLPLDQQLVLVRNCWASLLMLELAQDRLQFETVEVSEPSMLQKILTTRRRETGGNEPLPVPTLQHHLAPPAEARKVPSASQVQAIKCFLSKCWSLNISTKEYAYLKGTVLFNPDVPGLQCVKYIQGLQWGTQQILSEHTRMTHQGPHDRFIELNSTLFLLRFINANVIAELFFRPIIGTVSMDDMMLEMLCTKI
ssDAF-12 act – S. stercoralis DAF-12 activation, primary screen. HEK293 ssDAF-12/GRIP1 lit1-tk-luc reporter, luminescence; % of 3 µM dafachronic acid response. activation, % at 6.8 µM. actives 1% (n = 370,000). AID 652126;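 active = activation above the mean over all tested compounds plus 3 SD, cut at about 0.9% in these data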;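 note: 0% = DMSO-only wells and 100% = 3 µM delta7-dafachronic acid wells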
hcDAF12 agonist – activators of H. contortus DAF-12 nuclear receptor | actives 1.4% (n = 370,000) | activation, % at 6.8 µM | HEK293 hcDAF-12 lit1-tk-luc reporter, luminescence; 0% DMSO, 100% Δ7-dafachronic acid;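 active = activation above the mean of all tested compounds plus 3 SD, cut at about 5.5% in these data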;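 note: 100% = response to 3 µM Δ7-dafachronic acid high control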
Starred values were filed as active, the others as inactive; . = no result given.

SMILES	hgDAF-12 ag	DAX1 inh-1	DAX1 inh-2	ssDAF-12 act	hcDAF12 agonist
CCCCn1cnc2c(=O)[nH]ccc21	2.1	1.2	.	-1.5	0.8
Cc1cc(NC(=O)COC(=O)C2COc3ccccc3O2)no1 (stereo not given)	0.5	-0.8	-1.3	-1.6	-1.0
Cc1ccnc(NC(=O)C2CC(=O)N(Cc3ccccc3)C2)c1 (stereo not given)	4.8	4.3*	1.2	-0.4	2.7
Cc1ccc(NC(=O)C[n+]2cc(-c3ccccc3)n3c2CCC3)cc1	-0.7	-0.4	.	-0.9	-1.3
Cc1ccc(/C=N/N=C/c2ccc(C)cc2)cc1	0.1	0.0	-0.3	-1.1	1.7
CCCCc1nc2cc(C(=O)N3CCCC3)ccc2o1	3.5	4.0*	1.2	-0.7	0.8
O=C(c1cccs1)n1ccc2ccc(-c3ccc4ccn(Cc5ccccc5)c4c3)cc21	0.1	2.2	.	0.9	-0.3
CCOC(=O)CC(=O)CSc1nc2c(cc1C#N)CCCCC2	11.2*	3.1	0.8	0.8	5.5
CCN1CCN(c2nc(-c3cccnc3)nc3ccccc23)CC1	4.7	1.4	0.0	-0.7	5.7*
Cc1ccc(Nc2cc(C)nc(N3CCOCC3)n2)cc1	4.0	0.9	1.0	0.3	5.7*
COC(=O)[C@H](CC(C)C)N(CCCc1cn(Cc2ccc(C)cc2)nn1)S(=O)(=O)c1ccccc1Br	0.0	-2.6	.	-1.3	-4.5
O=C(c1cc(-c2ccc(Cl)c(Cl)c2)on1)N1CCCCC1	7.4	1.1	1.2	-0.3	2.4
O=C(C[n+]1cc(-c2ccc(F)cc2)n2c1CCC2)c1cccs1	0.5	0.1	6.7*	-1.4	0.6
O=C1CSC(=S)N1N=Cc1c[nH]c2ccc(Br)cc12	3.7	-0.4	1.8	-0.1	0.5
CN(C)c1nc(-c2ccccc2)ncc1S(=O)(=O)c1ccccc1	1.9	4.0*	0.0	-0.1	-1.7
COc1ccc(-c2c(C#Cc3ccc(N(C)C)cc3)c3ccccc3n2C)cc1	3.0	0.5	-1.2	0.3	5.8*
O=C(CCNC(=O)c1ccc([N+](=O)[O-])cc1)NCCC1=CCCCC1	-1.1	0.2	0.1	-0.4	-1.3
O=C(c1cccs1)n1ccc2ccc(-c3ccc4ccn(C(=O)c5cccs5)c4c3)cc21	0.5	0.6	.	0.2	3.8
Cc1nc(/C=C/c2ccccc2)cc(/C=C/c2ccccc2)n1	2.0	0.9	1.9	-0.7	1.2
CCOC(=O)/C(C#N)=C/Nc1ccccc1OC	12.8*	0.9	1.6	0.1	2.5
c1ccc(-c2csc3ncn4nnnc4c23)cc1	1.3	0.8	-0.1	1.0*	-1.4
C(=C\c1ccccc1)/CSc1nnc(Cc2cccs2)n1-c1ccccc1	0.6	-0.1	.	-1.3	-0.5
CC(C)CNc1cccc2c1S(=O)(=O)N[C@@H](CC(C)C)CO2	0.9	-0.6	.	-0.8	-0.4
CC1Cn2c(COc3ccccc3)nnc2S1 (stereo not given)	-1.6	-0.3	3.4	-1.4	-1.2
O=C1C(=Cc2cccc(Cl)c2)CCc2ccccc21	6.7	0.6	.	-0.9	0.5
SMILES	hgDAF-12 ag	DAX1 inh-1	DAX1 inh-2	ssDAF-12 act	hcDAF12 agonist
COc1ccc(NC(=O)C(=S)NC2CCCCC2)cc1	12.2*	2.9	1.9	-0.7	1.5
Cc1nccn1CC(=O)N/N=C/c1ccccc1O	0.6	0.4	0.8	-0.4	1.4
O=c1cc(Cl)[nH]c(=O)n1CCNc1ncc(C(F)(F)F)cc1Cl	11.1*	1.3	2.0	-0.8	4.8
Cc1nc(-c2ccc(C(=O)Nc3cccc(Br)c3)cc2)cs1	10.9*	0.1	-3.3	-1.0	1.5
COc1cc2cnc(-c3ccsc3)cc2cc1OC	1.1	-0.1	1.4	-0.4	2.1
COc1cccc(CNC(=O)[C@H]2CCCN2C(=O)[C@H]2CCCN2C(=O)c2ccc(F)cc2F)c1	-0.4	-0.5	.	-1.3	-0.8
